LmPK inhibitor – inhibitors of Leishmania mexicana pyruvate kinase | Q27686 | Potency, µM (doses to about 57.5 µM), for inactives: at the highest dose activity change, negative = inhibition, actives largely listed as inhibitors | purified LmPK, Kinase-Glo ATP luminescence, 1 h | 0.37% of 290,000 active
Target sequence (Q27686 whole entry, looked up): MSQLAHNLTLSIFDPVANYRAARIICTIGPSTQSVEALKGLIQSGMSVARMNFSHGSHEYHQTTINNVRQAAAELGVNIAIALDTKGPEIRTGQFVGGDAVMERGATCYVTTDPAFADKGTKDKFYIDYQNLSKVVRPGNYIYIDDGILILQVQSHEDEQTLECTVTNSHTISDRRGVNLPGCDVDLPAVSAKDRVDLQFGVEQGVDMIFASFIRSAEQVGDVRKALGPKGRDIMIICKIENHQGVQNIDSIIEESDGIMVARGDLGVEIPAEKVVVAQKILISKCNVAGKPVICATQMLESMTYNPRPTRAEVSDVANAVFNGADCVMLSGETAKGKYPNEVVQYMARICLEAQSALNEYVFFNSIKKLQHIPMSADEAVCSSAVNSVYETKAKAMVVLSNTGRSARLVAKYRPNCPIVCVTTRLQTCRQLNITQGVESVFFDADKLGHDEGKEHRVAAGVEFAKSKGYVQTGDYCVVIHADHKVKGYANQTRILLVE
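Kinase-Glo luminescence read after 1 h RT reaction of 0.1 nM LmPK with 0.5 mM PEP and 0.1 mM ADP. Activity scaled between uninhibited and enzyme-free controls.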
AMA1-RON2 inh – disrupts binding of P. falciparum AMA1 to RON2; AID 720542; AlphaScreen AMA1-biotinylated RON2 peptide binding; 0.2% of 360,000 active; Potency, µM (series often up to 58.2 µM), inactives show at the top dose activity change, negative = inhibition, most hits filed as inhibitors;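 also: 0% = vehicle wells and -100% = peptide control; nearly all actives have a fitted effect of over 45% in size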
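AMA1 (3D7) with his tag at 25 nM final met compounds first, then biotinylated RON2 peptide at 25 nM; detection used donor plus acceptor beads, 10 µg/mL apiece, read by AlphaScreen after 30 min at room temperature.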
Tb PYK inh – T. brucei pyruvate kinase inhibition; 0.12% of 410,000 active; Q57TT1; TbPYK enzyme, Kinase-Glo Plus ATP luminescence, 45 min; Potency, µM (series often up to 76.8 µM), inactives show at the top dose activity, negative = inhibition, usual class: inhibitors; also: nearly all actives have a fitted effect of over 50% in size
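Readout: single end-point luminescence (Kinase-Glo Plus, 10 min). Reaction conditions were TbPYK/substrate plus 130 uM ADP, 45 min at RT, pH 7.2 TEA buffer. No-enzyme wells served as controls, and data were normalized before concentration-response fitting.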
RE007 growth inh – less growth of the S. pombe RE007 Vpr strain; Potency, µM (titrated, usually from 92.2 µM), for inactives: top-dose activity change, negative = less growth, usual class: inhibitors; 0.21% of 360,000 active; S. pombe RE007 Vpr strain, BacTiter-Glo ATP luminescence, 24 h; active = well fitted falling curve with a large enough effect; inconclusive = small, poorly fitted or top-dose-only effect; inactive = no such curve, though single readings can be large or run the other way; also: nearly all actives have a fitted effect of over 50% in size
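Fission yeast RE007 carrying one integrated HIV-1 vpr copy, seeded at OD 0.01 in PMG+AL medium with 23 nL pinned compound. Grown 24 h at 30 degrees; viability read by BacTiter-Glo luminescence after 5 min.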
VACV mCherry inh – inhibitors of vaccinia virus infection (mCherry reporter signal); AID 720579; Potency, µM (titrated, usually from 36.5 µM), for the others: at the top dose activity change, negative = inhibition, actives largely listed as inhibitors; 0.63% of 310,000 active; Vaccinia virus mCherry reporter infection, fluorescence; calls by dose curve; tested in A549 cells; also: nearly all actives have a fitted effect of over 35% in size
Vaccinia Venus – vaccinia inhibition (Venus reporter); Vaccinia virus Venus reporter expression, fluorescence; Potency, µM (series often up to 36.5 µM), for the others: at the highest dose activity change, negative = inhibition, most hits filed as inhibitors; 0.46% of 330,000 active; AID 720580; calls by dose curve; tested in A549 cells; also: nearly all actives have a fitted effect of over 30% in size
The depositor's hits bear a star; i = inactive; ? = inconclusive; / = no result given; [ ] = another dose, or the depositor's remark. The list is not random: actives were taken first. Their share in the collection is about 1.3%. Unless noted, calls follow the shape of the dose curve; as a rule, active = well fitted curve in the direction sought with a large enough effect; inconclusive = small, poorly fitted or top-dose-only effect, or another doubt; inactive = no such curve, though single readings can be large; an effect the other way counts as inactive or inconclusive. Unless noted, % is scaled to controls: 0 for no effect and ±100 for the full control effect; potency is read from the fitted curve at half-maximal effect.

SMILES	LmPK inhibitor	AMA1-RON2 inh	Tb PYK inh	RE007 growth inh	VACV mCherry inh	Vaccinia Venus
Nc1ccc(Oc2cccc(Oc3ccc(N)cc3)c2)cc1	7%	32µM*	-1%	70%	-21%	-3%
Cc1ccc(-n2c(-c3cccnc3)n[nH]c2=S)c(C)c1	13µM*	43%	/	5%[3.69 µM]	/	/
C[CH2][Hg][S]c1ccccc1C(=O)O	/	45%	11µM*	-21%	?	11µM*
COc1ccc(C(CCNCc2ccc(N(C)C)cc2)c2ccccc2OC)cc1 (centres undefined)	3%	13µM*	10%	-3%	?	-26%
CCN1CCCc2cc(CN(CCN3CCOCC3)C(=S)Nc3cccc(Cl)c3)ccc21	-5%	3.5µM*	-16%	-24%	?	-3%
Oc1ccc2ccccc2c1N=Nc1ccccn1	-14%	10µM*	-4%	35µM*	/	-20%
Cc1ccc(NC(=O)/C(C#N)=C/c2cn(CC(=O)NCc3ccco3)c3ccccc23)cc1C	0%	20%	-2%	-11%	-12%	1%
CCN(CC)c1ccc(C(=C2C=CC(=[N+](CC)CC)C=C2)c2ccc(N(CC)CC)cc2)cc1	/	2.2µM*	?	?	/	/
Cc1ccc(NCCN(C)C)c2c(=O)c3cc(O)ccc3sc12	/	-25%	-14%	6%	1.4µM*	?
O=C(NC1CCC(n2cc(C(=O)NC3CC3)nn2)CC1)C(=O)c1ccccc1 (centres undefined)	/	/	/	/	-12%	-8%
Cc1oc(-c2ccccc2NC(=O)c2ccccc2)nc1CNC(=O)c1c(-c2ccccc2)noc1C	/	/	/	/	-19%	-16%
O=C1c2cccc(NCCNCCO)c2C(=O)c2cccc(NCCNCCO)c21	/	45µM*	-9%	-24%	?	?
CC(C)(C)NCC(=Cc1ccccc1)C(=O)c1ccccc1	/	-4%	-2%	13%	10µM*	?
COc1ccc2nc(N(CCN(C)C)C(=O)c3ccc4ncsc4c3)sc2c1	/	0%	-29%	-15%	0%	-7%
O=C(/C=C/c1ccco1)Nc1cccnc1Cl	16µM*	-8%	?	-2%	/	/
N#Cc1c2c(c(Cl)n3c1nc1ccccc13)CCCC2	/	/	/	/	-27%	?
COc1cccc(CN2CCC(n3cc(C(=O)NC4CCCC4)nn3)CC2)c1O	/	/	/	/	-4%	-1%
CCCn1nnc(NC(=S)NC(=O)Cc2ccccc2)n1	0%	88%	-8%	12%	2.2µM*	?
CCN1C(=O)CC(N2CCC(c3nc4ccccc4[nH]3)CC2)C1=O (centres undefined)	9%	0%	5%	-3%	-9%	-4%
COc1ccccc1-n1c(-c2cccnc2)n[nH]c1=S	14µM*	-8%	?	12%	-6%	-3%
c1ccc(COc2ncnc3c2ncn3CCCNCC(c2ccccc2)c2ccccc2)cc1	/	-22%	2%	-11%	?	14µM*
Cc1c(C(=O)NCCN2CCC(c3ccccc3)CC2)cnn1-c1nccc(-c2cccs2)n1	/	/	/	/	?	-27%
Cn1nnnc1SCC1=C(C(=O)O)N2C(=O)[C@@H](NC(=O)[C@H](OC=O)c3ccccc3)[C@H]2SC1	/	/	0%	/	/	/
COc1ccccc1NCCC(=O)O	5%	-14%	-4%	-4%	-4%	-6%
O=C(CNC(=O)c1sc2ccccc2c1Cl)NCc1cccc(C(F)(F)F)c1	/	25%	4%	-2%	-26%	16µM*
SMILES	LmPK inhibitor	AMA1-RON2 inh	Tb PYK inh	RE007 growth inh	VACV mCherry inh	Vaccinia Venus
NC(=S)NN=C1CCCCCCCC1	/	41%	-6%	0%	?	?
O=C(O)CCCC(=O)Nc1ccccc1SCCS(=O)(=O)c1ccc(Cl)cc1	9%	10%	-11%	0%	20µM*	?
Cc1cccc(Nc2nc(N)c([N+](=O)[O-])c(N3CC(C)OC(C)C3)n2)c1 (centres undefined)	9%	-7%	-3%	15%	/	/
Cc1cc(C(=O)NCC2CCC3(CCN(Cc4ccc5ccccc5c4)CC3)O2)n(C)n1 (centres undefined)	/	/	/	/	-8%	-29%
Nc1nc2ncc(CNc3ccc(C(=O)NC(CCC(=O)O)C(=O)O)cc3)nc2c(=O)[nH]1 (centres undefined)	/	/	0%	/	-7%	-8%
Cc1ccccc1Oc1cc(-n2ncc(Cl)c(Cl)c2=O)ncn1	-2%	-2%	0%	?	?	10µM*
CC(C)n1cnc2c(Nc3cccc(F)c3)nc(NCCO)nc21	2%	14%	4%	-12%	?	?
O=C1c2ccccc2CN2C(=O)c3ccccc3CN12	-3%	-4%	5%	24%	i	-3%
Cc1ccc2[nH]c(=O)c(C3C(C#N)=C(N)Oc4c3ccc3cccnc43)cc2c1 (centres undefined)	-2%	-11%	53%	10%	10µM*	?
Cc1nc2nc(-c3cccs3)cn2nc1C	28µM*	64%	-14%	?	/	/
CCN(CC)c1ccc(C(=C2C=CC(=[N+](CC)CC)C=C2)c2ccccc2)cc1	/	11µM*	?	4.5µM*	?	2µM*
Cc1cc(Cl)ccc1NNC(N)=S	3%	35%	-6%	16µM*	-3%	-13%
Cc1cccc(CS(=O)(=O)CC2Nc3ccc(C(=O)NCc4ccccc4)cc3NC2=O)c1 (centres undefined)	/	/	-2%	/	?	?
O=C1c2ccccc2C(=O)N1CCSc1ncn[nH]1	-3%	74%	0%	-1%	-9%	-5%
Cc1ccccc1CSCC1Nc2ccc(C(=O)NCCc3ccccc3)cc2NC1=O (centres undefined)	/	10%	?	32µM*	-1%	29%
CC(=O)OC1C(=O)OCC23CCC4(C)OC4C2OC2CC(OC(=O)C=CC=CC(=O)OCCC1C)C3(C)C21CO1 (centres undefined)	/	-8%	0%	5.6µM*	/	/
COc1ccc(C=C(C(=O)c2ccccc2)C(=O)c2ccccc2)cc1	/	126%	2%	-5%[18.4 µM]	i	-5%
COc1ccc(O)c(C(=O)N2CCC3(CC2)c2ccccc2[C@@H](NC(=O)c2ccccn2)[C@@H]3OC)c1	/	/	/	/	-9%	13%
OCC(O)COc1ccc(Cl)cc1 (centres undefined)	/	/	0%	/	/	/
O=C1C=CC(=O)N1c1ccc(O)cc1	9%	7%	?	6.3µM*	/	/

High-throughput results deposited in PubChem BioAssay by National Center for Advancing Translational Sciences (NCATS).
